GASC-1 inh – blocks human GASC-1 demethylase activity; inhibition, % at 2.35 µM; GST-JMJD2C(1-420) H3K9me3 demethylation, DELFIA europium; 330,000 compounds, 0.069% hits; Q9H3R0;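 active = more than half of a compound's replicate wells show inhibition beyond 50%, single wells judged on their own value; inconclusive = some, but no more than half, of replicates pass 50% inhibition; inactive = no replicate passes 50% inhibition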;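 note: signal counts dimethyl H3K9 product captured on neutravidin plate; 0% = median of DMSO wells and 100% = 0.3 times that DMSO median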
Target sequence (Q9H3R0 1-420 limits assumed): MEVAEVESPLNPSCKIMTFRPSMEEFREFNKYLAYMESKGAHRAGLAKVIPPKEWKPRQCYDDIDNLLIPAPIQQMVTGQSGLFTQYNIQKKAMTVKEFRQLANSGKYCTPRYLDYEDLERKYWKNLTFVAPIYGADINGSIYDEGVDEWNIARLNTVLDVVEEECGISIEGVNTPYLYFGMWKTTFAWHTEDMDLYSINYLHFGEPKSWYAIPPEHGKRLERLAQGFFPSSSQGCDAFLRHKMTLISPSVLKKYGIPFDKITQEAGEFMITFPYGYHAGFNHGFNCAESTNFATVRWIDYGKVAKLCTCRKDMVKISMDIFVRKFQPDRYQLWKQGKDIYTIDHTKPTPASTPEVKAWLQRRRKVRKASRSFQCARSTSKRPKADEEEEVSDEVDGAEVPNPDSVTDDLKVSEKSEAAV
GRK2 inh – human GRK2 inhibition via aptamer displacement; 330,000 compounds, 0.59% hits; P25098; bead flow cytometry, FAM-aptamer displacement from GRK2; AID 488847; inhibition of aptamer binding, % at 10 µM;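 active = inhibition of aptamer binding above 40%, roughly 3 SD of noise, on plates passing a quality check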;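 note: median bead fluorescence of bound FAM aptamer so fluorescent compounds give negative values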
VLA-4 inh – inhibition in a human VLA-4 binding assay; inhibition, % (about 7 µM as worked out from the volumes in the protocol); P13612; AID 2557; 330,000 compounds, 0.2% hits; VLA-4 expressing cells, ligand binding flow cytometry; in the data active = inhibition above about 50%
PREPL inhibitor – inhibitors of human prolyl oligopeptidase-like enzyme PREPL. recombinant PREPL, fluorescence polarization activity-based probe. inhibition, % at 5.96 µM. 320,000 compounds, 0.68% hits; in the data active = inhibition above about 43%;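 note: 0% = enzyme with DMSO and 100% = wells lacking enzyme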
Pemphigus Ab inh – blocks pemphigus antibody binding to human desmoglein-3; 310,000 compounds, 0.48% hits; binding (percent of control), % at 10 µM; P32926; AID 588358; DSG3-coupled beads, scFv-anti-DSG3-GFP binding, flow cytometry; hits give low values;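 active = binding more than 3 SD below its plate's average and above zero; inconclusive = below that plate limit but binding exactly zero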;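 note: hits lower antibody fragment binding to DSG3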
VLA-4 allo CP – confirmation of allosteric modulators of human VLA-4 integrin. shares compounds with VLA-4 inh. U937 cells, HUTS-21 LIBS mAb binding, flow cytometry; LDV ligand present at threefold Kd. inhibition, % at 6.7 µM. 1,300 compounds, 2% hits. AID 2813; in the data active = inhibition above about 40%;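 note: 0% = ligand without compound and 100% = no ligand background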
Numbers without * were called inactive; i = inactive; u = inconclusive; x = not tested or not shown. Shown are actives, neighbours in structure and some others; about 1.6% of the full set was active somewhere.

SMILES	GASC-1 inh	GRK2 inh	VLA-4 inh	PREPL inhibitor	Pemphigus Ab inh	VLA-4 allo CP
CN(C)CCCN=Cc1c(O)n(Cc2ccc3c(c2)OCO3)c(=O)c2ccccc12	-14	0	5	32	x	x
O=C1CCC(c2ccc3c(c2)CCC3)=NN1	-32	0	53*	-16	97	1
Cc1cc(C(=O)NNC(=O)C2CCCC2)c(C)o1	4	0	70*	-3	x	-4
CC(C)C(NC(=O)c1ccccc1F)C(=O)NCc1ccccc1 (stereo not drawn)	3	0	52*	-7	u	-7
O=C(CN(Cc1ccc(F)cc1)S(=O)(=O)c1ccc(S(=O)(=O)N2CCOCC2)cc1)Nc1ccccc1	3	0	13	-8	104	x
NC(=O)Cn1cc(C(=O)C(=O)N2CCOCC2)c2ccccc21	0	0	-1	-3	x	0
Cc1cc(Cl)nc(-n2nc(C)cc2C)n1	1	0	17	-3	108	2
CC(C)(C)C(=O)CSc1nc(N)cc(=O)[nH]1	12	4	0	-9	98	x
CCOC(=O)CSc1nc2cc(C(=O)NCC3CCCO3)ccc2c(=O)n1Cc1ccco1 (stereo not drawn)	0	0	-4	-1	94	x
CC1(C)CC(NCCN2CCN(C3=CC(=C(C#N)C#N)CC(C)(C)C3)CC2)=CC(=C(C#N)C#N)C1	-1	2	50*	13	100	5
O=C(CS(=O)(=O)c1ccccc1)Nc1ccc(Cl)cn1	-6	0	-4	-12	99	x
Cc1ccc2oc(-c3ccccc3)nc2c1	4	0	94*	-8	107	5
CCOc1ccc(C(=O)c2cc([N+](=O)[O-])ccc2N2CCOCC2)cc1	-17	0	51*	12	x	49*
COc1cccc(NC(=S)N(Cc2cccc(Br)c2)CC2CCC(C(=O)O)CC2)c1 (stereo not drawn)	-10	0	-11	22	98	x
Cc1ccc(N2C(=O)N(CC(=O)Nc3cc(C)cc(C)c3)C(=O)C2C)cc1 (stereo not drawn)	20	2	10	-2	97	x
Cc1nc(SCC(=O)NC(C)(C)C)c2c(-c3cccs3)csc2n1	-77	2	12	-1	105	x
CCCN(CC(=O)Nc1ccccc1C)C(=O)C1CCCN(C(=O)c2ccc(Cl)cc2)C1 (stereo not drawn)	10	0	50*	-1	102	1
CCOC(=O)C1(S(=O)(=O)c2ccc(Cl)cc2)CCN(Cc2ccc(Cl)cc2)CC1	-3	0	59*	-45	97	5
Clc1cc(CSc2ccccc2)nc(-c2ccccc2)n1	-7	5	94*	-17	104	5
Cc1cccc(C(C)C)c1NC(=O)CN1C(=O)NC2(CCc3ccccc32)C1=O (stereo not drawn)	-6	0	-5	-2	102	x
CCc1c(C)c2ccc(OC(C)C(=O)NC(Cc3c[nH]c4ccc(O)cc34)C(=O)O)c(C)c2oc1=O (stereo not drawn)	6	1	52*	-1	106	11
O=C(Nc1nc(-c2nc3ccccc3s2)cs1)c1ccco1	7	0	78*	0	101	3
CC1CCCC(C)N1CCCNC(=O)c1ccc2nc(N3CCCCC3)sc2c1 (stereo not drawn)	-6	0	51*	4	111	3
COc1cc(/C=N/Nc2ncc(C(F)(F)F)cc2Cl)cc(OC)c1OC	10	0	41	8	112	7
Cc1ccc(CN2CCN(Cc3cccc(OCCO)c3)CC2CCO)o1 (stereo not drawn)	-12	7	42	8	86	5
SMILES	GASC-1 inh	GRK2 inh	VLA-4 inh	PREPL inhibitor	Pemphigus Ab inh	VLA-4 allo CP
CCN1CCCC1CNC(=O)C(=O)NC1CC1 (stereo not drawn)	28	6	46	-7	81	-2
Cc1ccc(NC(=O)Cn2c(=O)oc3ccccc32)c(C)c1	-4	3	2	5	100	-11
CCC(Sc1ccc2nnc(-c3ccc(OC)c(OC)c3)n2n1)C(=O)O (stereo not drawn)	-15	0	7	12	108	0
Cc1ccc(NC(=O)COC(=O)C2CC2(Cl)Cl)cc1C (stereo not drawn)	-2	0	-20	10	105	x
Cc1cc(C)n(CC(O)CN2C(=O)NC(C)(C)C2=O)n1 (stereo not drawn)	-6	1	54*	-4	100	2
CC(C)(C)OC(=O)N1CCCN(C(=O)Nc2ccccc2)CC1	2	0	7	-2	87*	x
O=C(NC(=S)Nc1ccc(N2CCOCC2)cc1)c1ccco1	8	0	23	4	99	x
O=C(NCCCn1ccnc1)C(=O)NCC(c1cccnc1)N1CCN(c2ccccc2)CC1 (stereo not drawn)	-16	3	57*	5	105	-7
Cc1cc(=O)oc2c3c(cc(OCC(=O)NC(Cc4ccc(Cl)cc4)C(=O)O)c12)OC(C)(C)CC3 (stereo not drawn)	u	3	22	1	104	13
COc1ccc(OC)c(C(c2nnnn2C2CCCC2)N2CCN(c3ccccc3)CC2)c1 (stereo not drawn)	0	8	-2	11	108	x
OC(COc1ccccc1)CN1CCCCC1 (stereo not drawn)	x	x	x	x	96	x
O=C1C2CCCCN2C(=O)N1CCN1CCN(c2cccc(Cl)c2)CC1 (stereo not drawn)	x	x	x	x	116	x
COc1c(C(=O)Nc2c(C)n(C)n(-c3ccccc3)c2=O)ccc2ccccc12	-11	5	-1	-2	x	0
CC1CCN(C(=O)c2[nH]cnc2C(=O)Nc2ccon2)CC1	1	0	14	1	100	x
COCCNC(=O)/C(C#N)=C/c1cccs1	-3	2	3	-3	100	x
O=c1c(Cc2ccc(Cl)cc2)c(O)ccn1Cc1ccncc1	2	2	10	4	104	x
CCCc1cc(=O)oc2cc(OCC(=O)N(C)C)c(Cl)cc12	-3	2	5	-1	2.6*	x
CCOC(=O)c1c(NC(=O)COC(=O)CNC(=O)c2ccc(Cl)cc2Cl)sc(C(=O)N(C)C)c1C	11	1	52*	-1	115	1
CCN(CC)CCNC(=O)c1ccc(NC(=O)c2ccc(-n3cncn3)c([N+](=O)[O-])c2)cc1	x	x	x	x	98	x
CC(NC(=O)/C(C#N)=C/c1ccc(Cl)c([N+](=O)[O-])c1)c1ccccc1 (stereo not drawn)	1	0	61*	1	x	63*
COc1ccc(-c2[nH]c3ccccc3c2SCCNC(=O)c2cc3ccccc3oc2=O)cc1	-2	0	-7	17	101	x
Cc1ccc(CN2CCN(C3CCOCC3)CC2CCO)cc1 (stereo not drawn)	-40	1	2	-2	107	x
O=S(=O)(NCc1ccccc1)c1ccc(Cl)cc1	4	1	-1	-15	103	x
CCOCCn1c(=NC(=O)/C=C/c2ccccc2Cl)sc2cc(NC(C)=O)ccc21	15	0	43	4	107	-9
COc1c(C(=O)Nc2ccccc2N2CCOCC2)cc2ccccc2c1Br	-1	0	-7	0	108	x
Nc1ncnc2nc(SCCOc3ccc(Cl)cc3)[nH]c12	62	2	44	4	x	-1

From PubChem
